Laboratory results: PMC4336329 (PLoS ONE, 2015)
Screen size: about 310,000 compounds; about 14,000 (4.5%) showed an effect of 50% or more. Effects have a minus sign here. Shown is part of a subset that was picked to be rich in strong results.

What follows are compounds tested against human ether-à-go-go-related gene (hERG) potassium channel (human, UniProt Q12809) (assay: primary screen, population patch clamp on CHO cells stably expressing hERG; higher = less effect of the substance).
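Note: peak tail current of the secondary pulse compared with the same well before compound.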

Chain of human ether-à-go-go-related gene (hERG) potassium channel (Q12809 whole entry, looked up): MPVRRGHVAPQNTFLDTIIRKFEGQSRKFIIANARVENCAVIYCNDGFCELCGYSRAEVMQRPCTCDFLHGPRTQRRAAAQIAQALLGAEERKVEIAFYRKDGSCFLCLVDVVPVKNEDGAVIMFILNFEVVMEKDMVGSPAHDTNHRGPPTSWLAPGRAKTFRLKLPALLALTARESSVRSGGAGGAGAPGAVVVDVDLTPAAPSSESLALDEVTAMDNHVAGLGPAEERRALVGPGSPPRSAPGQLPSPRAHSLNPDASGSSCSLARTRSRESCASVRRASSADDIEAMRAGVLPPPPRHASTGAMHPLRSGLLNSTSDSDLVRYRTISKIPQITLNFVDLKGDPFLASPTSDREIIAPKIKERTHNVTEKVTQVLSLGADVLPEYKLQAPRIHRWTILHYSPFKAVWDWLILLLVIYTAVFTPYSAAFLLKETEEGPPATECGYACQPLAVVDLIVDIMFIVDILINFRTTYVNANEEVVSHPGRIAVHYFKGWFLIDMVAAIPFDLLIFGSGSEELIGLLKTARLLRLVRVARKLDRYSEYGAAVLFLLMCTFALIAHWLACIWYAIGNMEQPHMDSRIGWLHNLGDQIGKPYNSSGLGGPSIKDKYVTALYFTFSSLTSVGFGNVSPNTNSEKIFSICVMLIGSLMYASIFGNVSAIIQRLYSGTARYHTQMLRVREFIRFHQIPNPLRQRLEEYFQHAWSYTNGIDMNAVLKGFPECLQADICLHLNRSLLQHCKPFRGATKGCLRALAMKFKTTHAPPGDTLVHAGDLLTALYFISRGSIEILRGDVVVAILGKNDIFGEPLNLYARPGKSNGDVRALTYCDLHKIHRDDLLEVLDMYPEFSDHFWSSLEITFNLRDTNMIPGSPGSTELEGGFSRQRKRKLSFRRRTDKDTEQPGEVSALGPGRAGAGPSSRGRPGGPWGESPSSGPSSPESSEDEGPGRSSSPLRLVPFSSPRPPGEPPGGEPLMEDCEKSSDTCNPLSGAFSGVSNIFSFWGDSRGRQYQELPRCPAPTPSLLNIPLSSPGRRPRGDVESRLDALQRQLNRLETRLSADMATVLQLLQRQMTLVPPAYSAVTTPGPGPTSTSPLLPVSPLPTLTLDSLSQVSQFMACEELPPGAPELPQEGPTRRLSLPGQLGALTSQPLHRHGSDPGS

Structure (SMILES) | hERG current change (%, negative = inhibition) at 10uM [%]
COc1ccc(CCN(C)C2CCCN(S(C)(=O)=O)C2)cc1OC (stereo not shown) | -4.36
O=C(O)CSc1nc(-c2ccccc2)nc2c1CCCC2 | 12.8
O=S(=O)(c1ccc2c(c1)nc(COc1ccc(Cl)cc1)n2CC1CCCO1)N1CCOCC1 (stereo not shown) | -65.2
COCCN1C(=O)N(c2cccc(C)c2)C(=O)C1CC(=O)Nc1cc(OC)cc(OC)c1 (stereo not shown) | 10.2
NC(=O)[C@@H]1CCCN1Cc1nc(Cc2ccccc2F)no1 | 7.29
Oc1ccccc1-c1nc(N2CCN(Cc3ccccc3)CC2)c2ccccc2n1 | 10.5
CCOc1ncccc1C(=O)OCc1ccc(Cl)cc1 | -20
Cc1nn(C)c(C)c1S(=O)(=O)N(CC(=O)NCCCN1CC(C)CC(C)C1)c1ccc(C(C)C)cc1 (stereo not shown) | -66.4
Cn1c(CN2CCOCC2)nc2cc(NC(=O)COc3ccccc3)ccc21 | -0.505
Cl.OC(COCc1ccc2c(c1)OCO2)CN1CCC(Cc2ccccc2)CC1 (stereo not shown) | -87.6
NC(=O)CCN1CCN(Cc2nc(C(c3ccccc3)c3ccccc3)no2)CC1 | -25.6
COc1ccc(C(=O)N/C(=C/c2ccc(Cl)cc2)C(=O)Nc2ccc(C(=O)O)cc2)cc1 | 11.4
CCN1CCN(Cc2cccnc2)CC1 | 17.1
CC(CN(C)Cc1nc(Cc2cccc(C(F)(F)F)c2)no1)CN1CCCC1 (stereo not shown) | -63.2
O=Cc1cc(-c2ccccc2)[nH]c1-c1ccccc1 | 22.5
CCOc1ccc(CN2CCN(S(=O)(=O)c3ccc(NC(C)=O)cc3)CC2)cc1.O=C(O)C(=O)O | -50.4
Cc1cc(C)n2nc(C(=O)Nc3cccc(S(=O)(=O)N(C)c4ccccc4)c3)nc2n1 | -68.3
CC1CC(C)CN(C(=O)c2ccc(Br)c(S(=O)(=O)N3CCOCC3)c2)C1 (stereo not shown) | -26.6
CCN(CC(=O)NCc1cccs1)C(=O)CN(C)S(=O)(=O)c1ccc(C)cc1 | -27.3
CCOC(=O)Cc1csc(NC(=O)CSc2nnc(Cc3csc(N)n3)n2C)n1 | -1.19
Cc1cc(Cl)ccc1OCC(=O)NCCCn1ccnc1 | -29.8
O=C(CN1C(=O)CSC1=O)c1ccccc1 | 1.83

Structure (SMILES) | hERG current change (%, negative = inhibition) at 10uM [%]
CC(C)CCN(C(=O)c1ccc(N2CCCC2=O)cc1)c1c(N)n(Cc2ccccc2)c(=O)[nH]c1=O | 12.2
CC(=O)N1N=C(c2ccc([N+](=O)[O-])cc2)CC1c1ccccc1Cl (stereo not shown) | -66
COc1ccc2nc(NC(=O)CCc3ccc(OC)c(OC)c3)sc2c1 | 26.2
c1ccc(Oc2cccc(OCCCCN3CCCC3)c2)cc1 | -78.3
O=C(NCc1cccnc1)C(=O)NCC1CCCO1 (stereo not shown) | 21.5
CC1CC(C)CN(c2oc(-c3ccco3)nc2C#N)C1 (stereo not shown) | 0.193
COc1ccc(-c2csc3nc(C)nc(N4CCCCC4)c23)cc1OC | -7.85
CCCNC(=O)C/C(C)=N/NC(=O)COc1ccc(C)cc1Br | -20.9
Cc1cc[n+](CC(=O)c2ccc(NC(=O)c3ccccc3)cc2)cc1.[Br-] | 2.6
COC(=O)C1=C(Nc2ccc(OC)cc2)C=C(C)C(C(=O)OC)C1c1ccc(C)cc1 (stereo not shown) | 18.9
Cn1c(SCc2ccc([N+](=O)[O-])cc2)nnc1-c1cccnc1 | -18
Br.N=C1CCCN1CC(=O)c1ccc(Cl)cc1 | 1.8
CCOC(=O)C1(CC2CC2)CCN(Cc2ccc(C(=O)OC)cc2)CC1 | -57
CC(Sc1nnc(-c2cccs2)n1-c1ccccc1)C(=O)NCc1ccc2c(c1)OCO2 (stereo not shown) | -74.8
COc1ccc(N2CCN(C(=O)C3CCCN(S(=O)(=O)c4cccc5cccnc45)C3)CC2)cc1 (stereo not shown) | -32.1
Cc1ccc(C(=O)C2CCN(CC(=O)N3CCN(c4ccc(F)cc4)CC3)CC2)cc1 | -73.7
Cn1cc(P(=S)(N2CCOCC2)N2CCOCC2)cc1P(=O)(N1CCOCC1)N1CCOCC1 | 7.36
COc1ccccc1C(=O)NCCC(=O)N(C)CC(=O)Nc1ccc(C)cc1 | 7.91
COc1cc(Cl)c(CN2CCC(CCC(=O)NC3CC3)CC2)cc1OC | -66.2
NC(=O)c1ccc(C(F)(F)F)n(Cc2c(Cl)cccc2Cl)c1=O | 25.1
Cc1ccc(Nc2nc(N)nc(CN3CCCCCC3)n2)c(C)c1 | -45.8
